# Assay results reported in PubChem BioAssay (EPA / NIEHS).
# Several values for one entry are separate records, joined by “and”; a condition that tells them apart may be missing. Equal entries are not always repeated. Some compounds were tested as several samples or in several runs, with calls that do not always agree. Activity calls are given as the source filed them. How the source made its calls: active means hit-call score of the fitted dose curve at least 0.9, where 1 is the maximum; inactive means score below 0.9.
# Key:
# Conditions in all cases: mRNA level, 48 h; actives raise or lower the signal
# CYP3A5 (gene 1577) = test: LTEA_HepaRG_CYP3A5: Life Technologies and Expression Analysis (LTEA) Assay for CYP3A5 using HepaRG (AID 2283493)
# How it was run: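 HepaRG plated 48 h, switched to serum-free induction medium, chemicals added 48 h (max 100 uM, half-log, 0.5% DMSO). RNA isolated; CYP3A5 by TaqMan qRT-PCR. Gain/loss vs DMSO.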
# [1] = read-out: Fatty Acid-Binding Protein 1 (FABP1), FABP1 (gene 2168); test: LTEA_HepaRG_FABP1: Life Technologies and Expression Analysis (LTEA) Assay for Fatty Acid-Binding Protein 1 (FABP1) using HepaRG (AID 2283494)
# How it was run: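 HepaRG, 48 h post-plating switched to serum-free induction medium, then dosed 48 h (duplicate, 8 pts, ≤100 uM, 0.5% DMSO). RNA → Fluidigm TaqMan qRT-PCR, FABP1 normed to ACTB/GAPDH/POLR2A. Bidirectional curve fit vs DMSO.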
# [2] = read-out: Cytochrome P450 4A22 (Homo sapiens) (UniProt Q5TCH4); test: LTEA_HepaRG_CYP4A22: Life Technologies and Expression Analysis (LTEA) Assay for Cytochrome P450 4A22 (CYP4A22) using HepaRG (AID 2283495)
# How it was run: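 qRT-PCR of CYP4A22 mRNA (Fluidigm TaqMan, normalized to three housekeeping genes) after 48 h chemical exposure of HepaRG cells; 8-point half-log series, top 100 uM, 0.5% DMSO vehicle. Bidirectional curve fitting vs DMSO baseline.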
# [3] = read-out: Glutathione S-Transferase (GSTA2), GSTA2 (gene 2939); test: LTEA_HepaRG_GSTA2: Life Technologies and Expression Analysis (LTEA) Assay for Glutathione S-Transferase (GSTA2) using HepaRG (AID 2283497)
# How it was run: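 HepaRG, 48 h dosing, 8-pt half-log CRC from 100 uM, 0.5% DMSO vehicle, n=2; RNA → Fluidigm TaqMan qRT-PCR; GSTA2 vs ACTB/GAPDH/POLR2A; gain/loss fit vs DMSO.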
# [4] = read-out: Glutamate-cysteine ligase catalytic (GCLC), GCLC (gene 2729); test: LTEA_HepaRG_GCLC: Life Technologies and Expression Analysis (LTEA) Assay for Glutamate-cysteine ligase catalytic (GCLC) using HepaRG (AID 2283498)
# How it was run: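 Read-out is GCLC transcript level by Fluidigm-based TaqMan qRT-PCR, normalized to three housekeeping genes and fitted in both directions relative to 0.5% DMSO. Human HepaRG cells received chemicals for 48 h, up to 100 uM.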
# [5] = read-out: growth arrest and DNA damage 45 (GADD45G), GADD45G (gene 10912); test: LTEA_HepaRG_GADD45G: Life Technologies and Expression Analysis (LTEA) Assay for growth arrest and DNA damage 45 (GADD45G) using HepaRG (AID 2283499)
# How it was run: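 Differentiated human HepaRG cells in serum-free induction medium were exposed for 48 h to 8 half-log concentrations up to 100 uM in 0.5% DMSO, in duplicate. GADD45G mRNA was measured by TaqMan qRT-PCR, normalised to ACTB, GAPDH and POLR2A, and fitted bidirectionally against DMSO.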
# [6] = read-out: Glutamate-cysteine ligase regulatory (GCLM), GCLM (gene 2730); test: LTEA_HepaRG_GCLM: Life Technologies and Expression Analysis (LTEA) Assay for Glutamate-cysteine ligase regulatory (GCLM) using HepaRG (AID 2283500)
# How it was run: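 Cells were plated, cultured 48 h, switched to serum-free induction medium, then dosed in duplicate for 48 h at eight half-log concentrations up to 100 uM. RNA was then profiled by qRT-PCR; gain or loss versus DMSO was fitted.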
# [7] = read-out: Glutathione S-transferase M3 (GSTM3), GSTM3 (gene 2947); test: LTEA_HepaRG_GSTM3: Life Technologies and Expression Analysis (LTEA) Assay for Glutathione S-transferase M3 (GSTM3) using HepaRG (AID 2283501)
# How it was run: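 Differentiated HepaRG cells in serum-free induction medium were exposed in duplicate for 48 h to 8 half-log concentrations up to 100 uM in 0.5% DMSO. GSTM3 mRNA was measured by TaqMan qRT-PCR, normalized to ACTB/GAPDH/POLR2A, and fitted bidirectionally versus DMSO.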
# [8] = read-out: Heat shock 70 kDa protein 1 (HSPA1A), gene 3303; test: LTEA_HepaRG_HSPA1A: Life Technologies and Expression Analysis (LTEA) Assay for Heat shock 70 kDa protein 1 (HSPA1A) using HepaRG (AID 2283502)
# How it was run: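 Readout is HSPA1A transcript level by microfluidic qRT-PCR, normalized to three housekeeping genes and analysed for gain or loss of signal relative to 0.5% DMSO. Human HepaRG cultures received test chemicals for 48 h at up to 100 uM.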
# [9] = read-out: Cytochrome P450 7A1 (Homo sapiens) (UniProt P22680); test: LTEA_HepaRG_CYP7A1: Life Technologies and Expression Analysis (LTEA) Assay for Cytochrome P450 7A1 (CYP7A1) using HepaRG (AID 2283496)
# How it was run: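 HepaRG cells plated 48 h, then switched to serum-free induction medium and exposed in duplicate for 48 h to 8-point half-log series from 100 uM in 0.5% DMSO. CYP7A1 mRNA by qRT-PCR (TaqMan), normalized to ACTB/GAPDH/POLR2A; bidirectional fit versus DMSO.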
smiles,measurement,setting,value
CNC(=O)Oc1ccccc1OC(C)C,outcome,CYP3A5 (gene 1577),inactive
same,outcome,[1],inactive
same,outcome,[2],inactive
same,outcome,[3],inactive
same,outcome,[4],inactive
same,outcome,[5],inactive
same,outcome,[6],inactive
same,outcome,[7],inactive
same,outcome,[8],inactive
O=S(=O)(O)C(F)(F)C(F)(F)C(F)(F)C(F)(F)C(F)(F)C(F)(F)C(F)(F)C(F)(F)F,AC50,[1],94.2 µM (active) and 77 µM (active)
same,outcome,[1],inactive
same,AC50,[2],89.2 µM (active) [middle of 4 runs]
same,AC50,[9],94.4 µM (active) and 94 µM (active) and 75.4 µM (active)
same,outcome,[9],inactive
same,AC50,[3],76.5 µM (active) [middle of 4 runs]
same,outcome,[4],inactive
same,AC50,[5],5.76 µM (active)
same,outcome,[5],inactive
same,outcome,[6],inactive
same,outcome,[7],inactive
same,AC50,[8],19.9 µM (active)
same,outcome,[8],inactive
O=C(NC(=O)c1c(F)cccc1F)Nc1ccc(OC(F)(F)C(F)OC(F)(F)F)c(Cl)c1 (stereo not drawn),outcome,[1],inactive
same,outcome,[2],inactive
same,outcome,[9],inactive
same,outcome,[3],inactive
same,outcome,[4],inactive
same,outcome,[5],inactive
same,outcome,[6],inactive
same,outcome,[7],inactive
same,outcome,[8],inactive
CC1(C)C(C=C(Cl)Cl)C1C(=O)OC(C#N)c1ccc(F)c(Oc2ccccc2)c1 (stereo not drawn),outcome,[1],inactive
same,outcome,[2],inactive
same,outcome,[9],inactive
same,outcome,[3],inactive
same,outcome,[4],inactive
same,outcome,[5],inactive
same,outcome,[6],inactive
same,outcome,[7],inactive
same,outcome,[8],inactive
Oc1cc(Cl)ccc1Oc1ccc(Cl)cc1Cl,AC50,[1],88.9 µM (active)
same,outcome,[1],inactive
same,AC50,[2],51 µM (active) and 76.4 µM (active)
same,outcome,[2],inactive
same,AC50,[9],72.8 µM (active)
same,outcome,[9],inactive
same,AC50,[3],83.7 µM (active)
same,outcome,[3],inactive
same,outcome,[4],inactive
same,AC50,[5],51 µM (active)
same,outcome,[5],inactive
same,AC50,[6],89.6 µM (active)
same,outcome,[6],inactive
same,outcome,[7],inactive
same,outcome,[8],inactive
COP(=S)(OC)Oc1ccc([N+](=O)[O-])cc1,outcome,CYP3A5 (gene 1577),inactive
same,outcome,[1],inactive
same,outcome,[2],inactive
same,outcome,[9],inactive
same,outcome,[3],inactive
same,outcome,[4],inactive
same,outcome,[5],inactive
same,outcome,[6],inactive
same,outcome,[7],inactive
same,outcome,[8],inactive
OCCOc1ccccc1,outcome,[1],inactive
same,outcome,[2],inactive
same,outcome,[9],inactive
same,outcome,[3],inactive
same,outcome,[4],inactive
same,outcome,[5],inactive
same,outcome,[6],inactive
same,outcome,[7],inactive
same,outcome,[8],inactive
CNC(=O)/C=C(\C)OP(=O)(OC)OC,outcome,[1],inactive
same,outcome,[2],inactive
same,outcome,[9],inactive
same,outcome,[3],inactive
same,outcome,[4],inactive
same,outcome,[5],inactive
same,outcome,[6],inactive
same,outcome,[7],inactive
same,outcome,[8],inactive
COc1nn(CSP(=S)(OC)OC)c(=O)s1,outcome,[1],inactive
same,outcome,[2],inactive
same,outcome,[9],inactive
same,outcome,[3],inactive
same,outcome,[4],inactive
same,outcome,[5],inactive
same,outcome,[6],inactive
same,outcome,[7],inactive
same,outcome,[8],inactive
CCOCN(C(=O)CCl)c1c(C)cccc1CC,outcome,CYP3A5 (gene 1577),inactive
same,AC50,[1],87.7 µM (active)
same,AC50,[2],92.5 µM (active)
same,AC50,[9],84.6 µM (active)
same,AC50,[3],83.4 µM (active)
same,outcome,[4],inactive
same,AC50,[5],77.9 µM (active)
same,outcome,[6],inactive
same,outcome,[7],inactive
same,outcome,[8],inactive
O=C(O)CCCOc1ccc(Cl)cc1Cl,AC50,CYP3A5 (gene 1577),36.5 µM (active)
same,AC50,[1],10.1 µM (active)
same,outcome,[2],inactive
same,outcome,[9],inactive
same,outcome,[3],inactive
same,outcome,[4],inactive
same,outcome,[5],inactive
same,outcome,[6],inactive
same,outcome,[7],inactive
same,outcome,[8],inactive
O=C(Nc1ccccc1)Nc1cnns1,outcome,CYP3A5 (gene 1577),inactive
same,AC50,[1],65.5 µM (active)
same,AC50,[2],73.5 µM (active)
same,AC50,[9],50 µM (active)
same,AC50,[3],65.3 µM (active)
same,outcome,[4],inactive
same,outcome,[5],inactive
same,AC50,[6],80.3 µM (active)
same,outcome,[7],inactive
same,outcome,[8],inactive
CC(C)(C)C(O)C(Oc1ccc(Cl)cc1)n1cncn1 (stereo not drawn),AC50,[1],50 µM (active) and 21.4 µM (active)
same,AC50,[2],12.8 µM (active) and 14.6 µM (active) and 18 µM (active)
same,AC50,[9],8.02 µM (active) and 9.92 µM (active) and 1.24 µM (active)
same,outcome,[3],inactive
same,outcome,[4],inactive
same,outcome,[5],inactive
same,outcome,[6],inactive
same,outcome,[7],inactive
same,outcome,[8],inactive
CCCN(CCOc1c(Cl)cc(Cl)cc1Cl)C(=O)n1ccnc1,AC50,[1],32.9 µM (active)
same,AC50,[2],27.7 µM (active)
same,AC50,[9],33.2 µM (active)
same,AC50,[3],31.8 µM (active)
same,AC50,[4],12.4 µM (active)
same,AC50,[5],13 µM (active)
same,AC50,[6],13.4 µM (active)
same,AC50,[7],78 µM (active)
same,outcome,[8],inactive
CC(C)(C)C(O)/C(=C\c1ccc(Cl)cc1Cl)n1cncn1 (stereo not drawn),AC50,[1],30.5 µM (active)
same,AC50,[2],21.1 µM (active)
same,AC50,[9],32.6 µM (active)
same,AC50,[3],27.3 µM (active)
same,AC50,[4],81.5 µM (active)
same,AC50,[5],29.5 µM (active)
same,outcome,[6],inactive
same,outcome,[7],inactive
same,AC50,[8],93.3 µM (active)
O=C(O)COc1ccc(Cl)cc1Cl,outcome,[1],inactive
same,outcome,[2],inactive
same,outcome,[9],inactive
same,outcome,[3],inactive
same,outcome,[4],inactive
same,outcome,[5],inactive
same,outcome,[6],inactive
same,outcome,[7],inactive
same,outcome,[8],inactive
ClC1C(Cl)C(Cl)C(Cl)C(Cl)C1Cl (stereo not drawn),AC50,[1],6.88 µM (active)
same,outcome,[1],inactive
same,AC50,[2],9.67 µM (active) and 8.27 µM (active)
same,AC50,[9],3.88 µM (active)
same,outcome,[9],inactive
same,outcome,[3],inactive
same,outcome,[4],inactive
same,AC50,[5],0.488 µM (active)
same,outcome,[5],inactive
same,outcome,[6],inactive
same,outcome,[7],inactive
same,outcome,[8],inactive
CCc1ccc(C(=O)NN(C(=O)c2cc(C)cc(C)c2)C(C)(C)C)cc1,outcome,CYP3A5 (gene 1577),inactive
same,AC50,[1],50 µM (active)
same,AC50,[2],74.4 µM (active)
same,AC50,[9],4.22 µM (active)
same,outcome,[3],inactive
same,outcome,[4],inactive
same,outcome,[5],inactive
same,outcome,[6],inactive
same,outcome,[7],inactive
same,AC50,[8],81.7 µM (active)
O=[N+]([O-])c1c(Cl)c(Cl)c(Cl)c(Cl)c1Cl,AC50,[1],50 µM (active)
same,outcome,[2],inactive
same,outcome,[9],inactive
same,outcome,[3],inactive
same,outcome,[4],inactive
same,outcome,[5],inactive
same,outcome,[6],inactive
same,outcome,[7],inactive
same,outcome,[8],inactive
CCC(C)Nc1c([N+](=O)[O-])cc(C(C)(C)C)cc1[N+](=O)[O-] (stereo not drawn),AC50,[1],50 µM (active)
same,AC50,[2],38.7 µM (active)
same,AC50,[9],34.4 µM (active)
same,outcome,[3],inactive
same,outcome,[4],inactive
same,outcome,[5],inactive
same,outcome,[6],inactive
same,outcome,[7],inactive
same,outcome,[8],inactive
CN1CSC(=S)N(C)C1,outcome,CYP3A5 (gene 1577),inactive
same,outcome,[1],inactive
same,outcome,[2],inactive
same,outcome,[9],inactive
same,outcome,[3],inactive
same,outcome,[4],inactive
same,outcome,[5],inactive
same,outcome,[6],inactive
same,outcome,[7],inactive
same,outcome,[8],inactive
